{"source": "PubChem BioAssay (Tox21)", "note": "Active and inactive are the calls of the source. Calls come from the whole dose curve. % is set by controls: 0 for no effect and ±100 for the full control effect."}
{"biological_target": "Gonadotropin-releasing hormone receptor (Homo sapiens) (UniProt P30968)", "sequence (P30968 whole entry, looked up)": "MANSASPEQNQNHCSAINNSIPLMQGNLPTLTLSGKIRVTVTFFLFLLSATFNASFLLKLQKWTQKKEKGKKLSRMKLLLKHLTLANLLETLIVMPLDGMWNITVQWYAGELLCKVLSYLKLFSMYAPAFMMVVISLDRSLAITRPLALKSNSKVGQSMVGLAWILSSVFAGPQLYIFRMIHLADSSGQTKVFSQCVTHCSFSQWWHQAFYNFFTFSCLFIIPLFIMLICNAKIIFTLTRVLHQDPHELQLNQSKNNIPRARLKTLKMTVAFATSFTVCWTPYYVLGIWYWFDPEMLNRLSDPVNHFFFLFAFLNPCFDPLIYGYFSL", "test": "Human gonadotropin-releasing hormone receptor (GnRHR) small molecule agonists, calcium flux assay in GnRHR-HEK293 cells (AID 1920063); note: nearly all actives have a fitted effect of over 35% in size", "details": "calcium flux fluorescence, agonist mode; series mostly up to 57.6 µM; activity change: at the top concentration", "from_the_text": "National Center for Advancing Translational Sciences [NCATS]\nDivision of Preclinical Innovation [DPI]\nU.S. Environmental Protection Agency [EPA]\nNational Institutes of Environmental Health Sciences [NIEHS]\nNational Toxicology Program [NTP]\nU.S. Food and Drug Administration [FDA]\nGonadotropin-releasing hormone receptor (GnRHR) is a G-protein-coupled receptor (GPCR) and acts (through phospholipase C) to increase intracellular inositol trisphosphate and then release intracellular calcium stores. Cell-based GnRHR-Hek293 calcium influx assay is using HEK293 cells that have been genetically engineered to express the human GnRHR, which activity can be measured by calcium signaling. A compound/drug can activate (agonist) GnRHR that can be monitored by levels of intracellular calcium.\nGnRHR-HEK293 cells developed by Codex Corp contain human GnRHR reporter gene, which was stably integrated into HEK 293 cells. The compound activation can be detected by fluorescence intensity via calcium flux assay. This cell line has been used to screen the Tox21 10K compound library to identify GnRHR agonists.\nGnRHR-Hek293 cells were dispensed at 1500cells/4uL/well in 1536-well black wall/clear bottom plates using a multidrop dispenser. After the assay plates were incubated at a 37 C/5% CO2 incubator for 18 hours, 4 uL of Calcium Dye Solution was added to each well. The plates were incubated at 37 C for 1 hour. For agonist mode, 23 nL of compounds dissolved in DMSO, positive controls or DMSO only was transferred to the assay plate by a pin tool station. The fluorescence intensity in the plates was measured using FDSS 7000EX kinetic plate reader with a filter set of Ex/Em=480/540 for 3 min at 1 sec intervals. Each test compound was measured at 15 concentrations and in triplicates."}
{"compound": "CCOC(=O)c1ccc(OCCN2C[C@H](O)[C@@H](O)[C@H](O)[C@H]2CO)cc1", "activity change": "-1.14% [at 26.4 µM, hits give high values] (inactive)"}
{"compound": "CC(C)CCCO", "activity change": "1.59% (inactive)"}
{"compound": "CCCCCCCCCCCCCCCC", "activity change": "-0.0082% (inactive)"}
{"compound": "COC(=O)CCCCC(=O)O", "activity change": "-0.893% (inactive)"}
{"compound": "CCCCCCCC(=O)N(C)C", "activity change": "-0.0409% (inactive)"}
{"compound": "CC(=O)OC[C@H]1O[C@@H](OC(C)=O)[C@H](OC(C)=O)[C@@H]1OC(C)=O", "activity change": "-0.806% [at 26.4 µM, hits give high values] (inactive)"}
{"compound": "CC(=O)c1cc(C)oc1C", "activity change": "0.389% (inactive)"}
{"compound": "O=C(Nc1ccc([N+](=O)[O-])cc1)Nc1ccc([N+](=O)[O-])cc1", "note": "(tested in a mixture with another compound)", "activity change": "-0.0654% [at 26.4 µM, hits give high values] (inactive)"}
{"compound": "Cc1ncsc1CCO", "activity change": "0.0833% (inactive)"}
{"compound": "Cc1c(I)c(=O)n(-c2ccccc2)n1C", "activity change": "0.571% [at 26.4 µM, hits give high values] (inactive)"}
{"compound": "CN1CCc2cccc3c2[C@H]1Cc1ccc(O)c(O)c1-3", "Potency": "inactive"}
{"compound": "CC(=O)CC(N)=O", "activity change": "-0.0305% (inactive)"}
{"compound": "COC(=O)c1ccccc1C(=O)c1ccc(OCCN2CCCCC2)cc1", "activity change": "0.726% [at 26.4 µM, hits give high values] (inactive)"}
{"compound": "CN(C)c1cccc(O)c1", "Potency": "inactive"}
{"compound": "CC(C)CCCC(C)CCO", "note": "(stereo not given)", "activity change": "-0.957% (inactive)"}
{"compound": "C1CSCCS1", "activity change": "14.6% (inactive)"}
{"compound": "CC(C)CCOCCC(C)C", "activity change": "0.21% (inactive)"}
{"compound": "CC(C)CC(O)CC(C)C", "activity change": "-0.524% (inactive)"}
{"compound": "CC(C)(N=C=O)c1cccc(C(C)(C)N=C=O)c1", "Potency": "inactive"}
{"compound": "O=C(O)c1ccco1", "activity change": "-1.04% (inactive)"}
{"compound": "CC(=O)OCc1ccco1", "Potency": "inactive"}
{"compound": "COC(=O)c1ccc([N+](=O)[O-])cc1", "activity change": "-1% (inactive)"}
{"compound": "C[N+](C)(CCOc1ccccc1)Cc1cccs1", "activity change": "0.869% [at 26.4 µM, hits give high values] (inactive)"}
{"compound": "Cc1ccc(-c2ccccc2)cc1", "activity change": "0.707% (inactive)"}
{"compound": "Nc1nc(N)c2nc(-c3ccccc3)c(N)nc2n1", "Potency": "inactive"}
{"compound": "O=C(Nc1ccc([N+](=O)[O-])cc1Cl)c1cc(Cl)ccc1O", "Potency": "inactive"}
{"compound": "CCC(=O)OC/C=C(\\C)CCC=C(C)C", "activity change": "-0.0852% (inactive)"}
{"compound": "CC(C)(O)C#CC(C)(C)O", "activity change": "-2.16% (inactive)"}
{"compound": "CCN(CC)CCOc1ccc(/C(=C(\\Cl)c2ccccc2)c2ccccc2)cc1", "Potency": "inactive"}
{"compound": "CC(=O)C1(C)CC2=C(CCCC2(C)C)CC1C", "note": "(stereo not given)", "Potency": "inactive"}
{"compound": "CC(=O)Nc1ncc([N+](=O)[O-])s1", "activity change": "-0.143% [at 26.4 µM, hits give high values] (inactive)"}
{"compound": "C=COCCCC", "activity change": "0.0589% (inactive)"}
{"compound": "CCC(C)C1CCCCC1=O", "note": "(stereo not given)", "activity change": "0.0429% (inactive)"}
{"compound": "Nc1c(Br)cc([N+](=O)[O-])cc1Br", "activity change": "0.478% (inactive)"}
{"compound": "Cn1cnc2c(F)c(Nc3ccc(Br)cc3Cl)c(C(=O)NOCCO)cc21", "activity change": "-0.199% [at 26.4 µM, hits give high values] (inactive)"}
{"compound": "O=C(/N=N/C(=O)OCc1ccccc1)OCc1ccccc1", "activity change": "-0.729% (inactive)"}
{"compound": "CCCCCCCCCOCC1CO1", "note": "(stereo not given)", "activity change": "1.97% (inactive)"}
{"compound": "FC(F)(F)C(Cl)(Cl)Cl", "activity change": "2.35% (inactive)"}
{"compound": "COc1ccc(C(=O)CC(=O)c2ccc(C(C)(C)C)cc2)cc1", "Potency": "inactive"}
{"compound": "Nc1ccc(Oc2ccc(Cl)cc2)cc1", "activity change": "4.38% (inactive)"}
